Source: PubChem BioAssay (National Center for Advancing Translational Sciences (NCATS))
HT1080NT lethal: kills 2HG-producing HT-1080-NT fibrosarcoma cells. HT-1080-NT fibrosarcoma viability, CellTiter-Glo ATP luminescence, 48 h. Potency, µM (doses to about 46.1 µM), for the others: at the highest dose activity, negative = less viability, hits mostly cytotoxic. actives 1.6% (n = 360,000). AID 686970;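 further: NT is the 2HG producing partner of a matched IDH1 knockdown line; 0% = DMSO-treated cells and -100% = media-only wells without cells; nearly all actives have a fitted effect of over 55% in size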
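HT-1080-NT; 750 cells/well; 5% FBS RPMI; 48 h compound, 37 degrees C; CellTiter-Glo luminescence; curve fitting and curve-class assignment.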
DT40 TDP1 CPT: growth inhibition of DT40 Tdp1-/-;hTDP1 cells with camptothecin (screen for TDP1 inhibitors); Potency, µM (highest dose often 46.2 µM), for inactives: at the highest dose activity change, negative = growth inhibition, actives largely listed as inhibitors; actives 12% (n = 420,000); chicken DT40 Tdp1-/-;hTDP1 cells + 20 nM CPT, ATP luminescence, 48 h; further: nearly all actives have a fitted effect of over 55% in size
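Chicken DT40 Tdp1-/- cells stably complemented with human TDP1 were seeded at 400 cells/well in medium containing 20 nM camptothecin, exposed to pin-transferred compounds, and grown at 37 °C for at least 48 hr. Viability was read as ATP luminescence.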
HT1080 IDH1KD tx: kills HT-1080 cells with IDH1 knockdown; HT-1080 IDH1 knockdown viability, ATP luminescence, 48 h; Potency, µM (doses to about 46.1 µM), inactives show top-dose activity, negative = toxicity, hits mostly cytotoxic; actives 2% (n = 360,000); AID 686971;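 further: 0% = DMSO wells and -100% = cell-free medium wells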
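Assay cells: HT-1080 with IDH1 knockdown, 750 per well, RPMI/5% FBS. Exposure: 48 h at 37 °C following 2 h pre-incubation. Read: CellTiter-Glo luminescence; fitted concentration-response, curve class assigned.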
KB-3-1 tox: KB-3-1 parental cell cytotoxicity. KB-3-1 viability, CellTiter-Glo ATP luminescence, 72 h. Potency, µM (highest dose often 46.1 µM), hits mostly cytotoxic. actives 1.4% (n = 400,000); further: nearly all actives have a fitted effect of over 60% in size
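KB-3-1 cells, DMEM (no phenol red) + 10% FBS; compound by pin transfer, 72 h, 37 °C. Readout: CellTiter-Glo luminescence after 10 min. Data normalized, curve-fitted.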
TDP1 cell noCPT: qHTS for Inhibitors of human tyrosyl-DNA phosphodiesterase 1 (TDP1): qHTS in cells in absence of CPT. Potency, µM (series often up to 46.2 µM), for the others: at the highest dose activity change, negative = growth inhibition, most hits filed as inhibitors. DT40 Tdp1-/- hTDP1 cells, no CPT, ATP luminescence, 48 h. actives 15% (n = 420,000); further: nearly all actives have a fitted effect of over 55% in size
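Camptothecin absent (DMSO only). Human TDP1-complemented DT40 knockout cells, 400 cells/well, 37 °C for minimum 48 hr; ATP measured via CellTiter-Glo, 30 min dark incubation, luminescence.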
KB-V1 cytotox: kills drug-selected multidrug resistant KB-V1 cells; actives 3.4% (n = 400,000); Potency, µM (top dose mostly 46.1 µM), usual class: cytotoxic; KB-V1 MDR cells viability, CellTiter-Glo, 72 h; further: nearly all actives have a fitted effect of over 60% in size
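Luminescent ATP read-out (CellTiter-Glo, 10 min) measures survival of drug-selected KB-V1 MDR cells after 72 h, 37 degrees C compound exposure. Medium: phenol-red-free DMEM, 10% FBS. Values from fitted concentration-response curves.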
* marks the source's active call; other numbers are inactive results; i = inactive; ? = inconclusive; . = no result given; [ ] = another dose, or the depositor's remark. An excerpt weighted towards active compounds, which were near 19% of everything screened. The call rests on the fitted dose curve; in most records, active means well fitted curve in the direction sought with a large enough effect; inconclusive means small, poorly fitted or top-dose-only effect, or another doubt; inactive means no such curve, though single readings can be large; an effect the other way counts as inactive or inconclusive. Unless noted, on the % scale 0 is the no-effect control and ±100 the full control effect; potency means the concentration at half of the fitted maximal effect.

SMILES	HT1080NT lethal	DT40 TDP1 CPT	HT1080 IDH1KD tx	KB-3-1 tox	TDP1 cell noCPT	KB-V1 cytotox
Oc1ccccc1CN1CCC(C(O)(c2ccccc2)c2ccccc2)CC1	4.3%	-14.4%	2.1%	i	?	i
CCCS(=O)(=O)NC(=O)C1(C)CCCN(C(=O)c2c(OC)cccc2OC)C1 (centres undefined)	0.2%	10.7%	23.9%	i	1.0%	i
S=C(NC1CCCCC1)N(CCc1nc2ccccc2[nH]1)C1CCCC1	-15.0%	?	-26.4%	?	?	16.4µM*
CCc1cccc(-n2c(C)nc3c(cnn3-c3ccc(C)c(C)c3)c2=O)c1	.	-73.7%	.	?	23.1µM*	i
CCn1ccnc1CN1CCc2c([nH]c3ccccc23)C1CC(C)C (centres undefined)	?	?	-8.7%	i	16.4µM*	?
COCCNC(=O)CSc1nc2ccccc2nc1Cc1ccc(C)cc1	.	-25.5%	.	i	-16.3%	i
COc1ccccc1-n1cc(CN2CCC3(CCC(CNC(=O)c4ccccc4)O3)CC2)cn1 (centres undefined)	.	17.1%[9.04 µM]	.	.	-26.6%	.
CCOC(=O)c1c(-c2cc(OC)c(OC)c(OC)c2)csc1N	-22.1%	23.1µM*	?	?	?	?
O=C1N[C@H]2CC=C[C@H]2Nc2ccccc21	-4.0%	13µM*	-4.2%	i	16.4µM*	i
Cn1c(N2CCCCC2)nc2c1c(=O)n(Cc1cccc(Br)c1)c(=O)n2C	5.0%	2.5%	15.2%	i	-22.0%	10.3µM*
COc1ccc(Cn2c(C(=O)O)c(CNC3CCCC3)c3ccc(C)cc32)cc1	.	12.5%	.	i	-21.0%	i
COc1ccc(-c2c3c(nc4sc(C(=O)Nc5ccccc5F)c(N)c24)CC(C)(C)CC3=O)cc1	.	?	.	i	?	i
O=C(COC(=O)c1cc[n+]([O-])cc1)Nc1cccc(Br)c1	-6.1%	-11.3%	-1.6%	i	-5.9%	?
Cc1cccc(C(=O)Nc2cccc(-c3cnc4ccccc4n3)c2)c1	15.0%	?	12.0%	i	?	i
CCc1ccc(N2C(=O)c3sc4nnc(-c5ccccc5)c(=O)n4c3C2=O)cc1	1.2%	11.6µM*	-9.0%[9.24 µM]	i	13µM*	i
O=C(O)c1cccnc1SC1CC(=O)N(c2ccccc2)C1=O (centres undefined)	18.3%	-14.5%	9.7%	i	7.7%	?
S=C(NCc1ccc(Cl)cc1)NCc1ccccn1	5.5%	-20.7%	2.5%	i	23.6%	i
CC(C)(C)OC(=O)N1CCC(c2c(C(=O)N3CCCCC3)cnn2-c2ccc(F)cc2)CC1	.	0.3%	.	i	?	i
C=CCSC1=C(C#N)C(c2ccccc2Cl)C(C(=O)c2cccs2)C(O)(C(F)(F)F)N1 (centres undefined)	-10.6%	?	-16.3%	?	16.4µM*	16.4µM*
COc1ccc(COC(=O)CCCN=C2NS(=O)(=O)c3ccccc32)cc1F	8.3%	?	3.6%	i	?	i
N#CCCn1cc(C(=O)CN2C(=O)NC3(CCc4ccccc43)C2=O)c2ccccc21 (centres undefined)	-13.7%	?	-12.0%	i	?	i
COc1ccc(NC(=O)C(CC(=O)O)Cc2ccc(Cl)cc2)cc1 (centres undefined)	5.4%	-2.3%	1.9%	i	15.3%	i
OCC(Cc1ccccc1)Nc1c2ccccc2nc2ccccc12 (centres undefined)	-28.6%	?	?	i	16.4µM*	?
CCOC(=O)c1sc(-c2ccc(F)cc2)cc1NC(=O)Nc1ccccc1OC	20.0%	16.4µM*	13.6%	i	?	?
